Mcl1-Bid inh = Mcl-1/Bid interaction inhibition; Q07820; TR-FRET Mcl-1/Bid-Dy647 peptide binding, 1536-well; inhibition, % at 21.7 µM; 0.97% of 220,000 active; AID 1021;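 active = compounds that cut the binding signal by more than half at the single screening dose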;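 note: His-tagged Mcl-1 with europium anti-His antibody binding Bid BH3 peptide; 0% = Mcl-1 plus peptide wells and 100% = peptide-only wells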
Mcl-1 Bim block = human Bim-Mcl-1 interaction inhibition. 0.1% of 190,000 active. Q07820. inhibition, % at 10 µM. Bead-based flow cytometry, Bim peptide-Mcl-1 binding; in the data active = inhibition above about 40%;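 note: 0% = no compound tracer wells and 100% = peptide blocker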
eIF4E 4G PPI = inhibitors of eIF4E and eIF4G interaction in translation initiation | P63073+Q04637 | 0.37% of 220,000 active | inhibition, % at 21.7 µM | TR-FRET eIF4E-eIF4GI(517-606) binding, 2 h | AID 782;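 active = inhibition above about 30%, limit read from the data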;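 note: 0% = full FRET control wells and 100% = background wells lacking eIF4GI fragment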
Target sequence (P63073 whole entry, looked up, the tested form may be a part): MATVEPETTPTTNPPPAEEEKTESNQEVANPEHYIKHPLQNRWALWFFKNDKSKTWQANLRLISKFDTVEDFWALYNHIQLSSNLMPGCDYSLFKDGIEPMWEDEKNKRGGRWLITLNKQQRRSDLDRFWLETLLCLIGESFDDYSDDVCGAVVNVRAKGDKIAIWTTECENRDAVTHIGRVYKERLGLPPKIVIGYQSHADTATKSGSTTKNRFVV
Target sequence (Q04637 whole entry, looked up, the tested form may be a part): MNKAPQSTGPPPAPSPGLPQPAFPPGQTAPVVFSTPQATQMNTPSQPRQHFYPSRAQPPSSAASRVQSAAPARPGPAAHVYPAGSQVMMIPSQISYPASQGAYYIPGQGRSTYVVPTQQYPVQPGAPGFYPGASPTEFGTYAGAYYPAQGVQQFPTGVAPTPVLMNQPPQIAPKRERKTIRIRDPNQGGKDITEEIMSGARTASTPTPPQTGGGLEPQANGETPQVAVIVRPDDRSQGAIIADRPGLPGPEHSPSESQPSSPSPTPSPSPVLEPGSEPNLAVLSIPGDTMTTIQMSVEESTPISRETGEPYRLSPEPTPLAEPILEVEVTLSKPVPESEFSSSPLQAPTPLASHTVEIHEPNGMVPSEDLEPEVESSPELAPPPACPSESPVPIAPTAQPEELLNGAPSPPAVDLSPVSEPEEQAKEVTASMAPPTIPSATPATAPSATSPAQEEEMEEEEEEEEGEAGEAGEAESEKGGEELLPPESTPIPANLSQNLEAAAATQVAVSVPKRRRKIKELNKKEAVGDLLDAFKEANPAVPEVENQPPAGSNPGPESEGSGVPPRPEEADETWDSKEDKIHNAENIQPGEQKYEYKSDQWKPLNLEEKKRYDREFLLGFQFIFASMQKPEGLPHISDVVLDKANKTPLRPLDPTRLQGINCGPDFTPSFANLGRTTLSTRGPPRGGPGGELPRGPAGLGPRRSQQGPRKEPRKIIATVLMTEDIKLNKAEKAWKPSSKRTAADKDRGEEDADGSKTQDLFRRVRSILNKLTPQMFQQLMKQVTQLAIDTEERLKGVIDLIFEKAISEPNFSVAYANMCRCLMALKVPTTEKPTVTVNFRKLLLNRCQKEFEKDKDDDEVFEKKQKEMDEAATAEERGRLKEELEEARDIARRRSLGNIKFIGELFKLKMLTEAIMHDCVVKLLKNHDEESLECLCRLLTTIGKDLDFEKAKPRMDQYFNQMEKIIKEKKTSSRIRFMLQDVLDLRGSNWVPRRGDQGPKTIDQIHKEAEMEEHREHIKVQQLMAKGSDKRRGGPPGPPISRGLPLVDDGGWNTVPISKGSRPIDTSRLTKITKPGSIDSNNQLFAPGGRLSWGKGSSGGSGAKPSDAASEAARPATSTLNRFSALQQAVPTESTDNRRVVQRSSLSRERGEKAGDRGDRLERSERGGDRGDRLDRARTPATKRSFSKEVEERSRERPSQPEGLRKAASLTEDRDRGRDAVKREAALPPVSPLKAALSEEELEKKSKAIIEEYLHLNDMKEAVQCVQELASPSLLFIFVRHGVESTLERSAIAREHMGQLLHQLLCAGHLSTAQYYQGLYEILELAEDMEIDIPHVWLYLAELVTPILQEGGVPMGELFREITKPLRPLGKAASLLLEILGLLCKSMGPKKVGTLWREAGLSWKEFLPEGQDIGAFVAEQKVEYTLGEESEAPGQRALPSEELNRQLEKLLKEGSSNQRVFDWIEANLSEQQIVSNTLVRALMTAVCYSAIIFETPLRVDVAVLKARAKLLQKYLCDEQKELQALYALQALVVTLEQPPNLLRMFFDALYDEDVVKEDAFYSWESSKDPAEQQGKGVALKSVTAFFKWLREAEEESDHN
MCL1 BIM primary = inhibitors of human MCL1 binding to BIM-BH3 peptide | Q07820 | GST-MCL1 / FITC-Bim-BH3 fluorescence polarization | inhibition, % at 10.9 µM | 0.68% of 320,000 active;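 active = inhibition above the mean inhibition of all tested compounds plus 3 SD, set per campaign, cut at about 40% in these data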;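 note: 0% = DMSO wells and 100% = unlabeled Bim-BH3 peptide control; higher means more loss of mP so more displacement of Bim peptide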
Mcl1-Noxa inh = Mcl-1/Noxa interaction inhibition; 1.5% of 220,000 active; inhibition, % at 21.7 µM; Q07820; TR-FRET Mcl-1/Noxa peptide binding, 2 h;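 active = compounds that cut the protein-peptide binding signal by more than 50% relative to plate controls in a single-dose test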;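 note: His-tagged Mcl-1 with rhodamine Noxa BH3 peptide and terbium anti-His antibody; 0% = Mcl-1 plus Noxa peptide wells and 100% = peptide-only wells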
14-3-3 Bad PPI = disrupts binding of bovine 14-3-3 zeta to phospho-Bad peptide; TR-FRET 14-3-3zeta/Dy647-pBad peptide displacement, 1 h; 0.71% of 220,000 active; AID 781; inhibition, % at 21.7 µM;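 active = inhibition above about 70%, limit read from the data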;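 note: 0% = full 14-3-3 plus peptide FRET controls and 100% = background without 14-3-3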
The depositor's hits bear a star; . = not tested or not shown; ! = not confirmed by another sample; [ ] = remark or other dose. Only some compounds are listed: those with a hit (about 2.6% of all), similar ones and a draw of the others.

SMILES	Mcl1-Bid inh	Mcl-1 Bim block	eIF4E 4G PPI	MCL1 BIM primary	Mcl1-Noxa inh	14-3-3 Bad PPI
Cc1cn(CC2COC(C)(C)O2)c(=O)[nH]c1=O (configuration not stated)	-15.1	-3.0	5.7	5.2	73.1*	3.9
O=c1cc(CN2CCN(c3ccc(O)cc3)CC2)nc2scc(-c3ccccc3)n12	-35.5	0.0	10.4	19.3	66.7*	-6.0
COc1ccc(N/C(=C(/C(Cl)=C(Cl)Cl)[N+](=O)[O-])n2nnc3ccccc32)cc1	91.4*	0.0	0.3	41.2*	43.4	78.6*
Cc1ccc(N=Cc2nc(-c3ccc(C)cc3)oc2O)cc1	-2.5	-2.0	66.0*	.	-11.3	0.5
CC(=O)N1CCc2c(sc(NC(=O)C3CCN(S(=O)(=O)c4cccs4)CC3)c2C(N)=O)C1	.	.	.	2.5	.	.
O=C(CSc1ncnc2c1oc1ccccc12)Nc1nc2ccccc2s1	8.5	5.0	3.2	-1.2	-16.3	6.3
COc1ccc(CCNC(=O)CSc2nnc(CNC(=O)c3cc(OC)c(OC)c(OC)c3)o2)cc1OC	.	.	.	-4.9	.	.
CCN=C1SC(C(=O)Nc2ccc(OC)cc2)CC(=O)N1CC (configuration not stated)	-18.9	0.0	1.0	4.8	64.3*	-8.9
O=C(CNC(=O)C1CCCCC1)NCc1ccco1	.	.	.	0.4	.	.
NNc1nc(-c2ccccc2)cs1	83.2*	-7.0	-2.6	5.0	3.8	-21.4
CCOc1cccc(NC(=O)C2CC(=O)N(C)C(=Nc3ccccc3)S2)c1 (configuration not stated)	7.8	-2.0	15.1	0.2	7.6	-0.8
c1ccc(-c2cc(-c3nnc4n3N=C(c3ccc5ccccc5c3)CS4)[nH]n2)cc1	57.6*	0.0	3.4	1.5	30.8	29.3
CSc1ncccc1C(=O)Nc1cccc(S(=O)(=O)N2CCCCC2)c1	.	.	.	-3.5	.	.
Cc1ccc2cc3c(N)c(C(=O)N4CCOCC4)sc3nc2c1	-54.8	-3.0	8.3	5.3	22.0	-11.6
Cc1ccccc1CSc1nncn1N	-23.4	0.0	46.3*	-3.1	8.4	2.0
Cc1cc(NC(=O)CSc2nc(-c3ccccc3)cs2)no1	3.4	-1.0	-7.0	4.2	-3.5	3.7
OCCN(Cc1ccccc1)Cc1cccc(Cl)c1Cl	31.4	-7.0	3.7	5.2	19.1	88.4*
Cn1c(=O)c2[nH]c(-c3ccccc3)nc2n(C)c1=O	6.1	0.0	-4.2	.	1.2	-11.9
O=C(COC(=O)CCS(=O)(=O)c1ccc(Cl)cc1)Nc1ncc(Cl)cc1Cl	93.2*	1.0	-4.7	-3.1	12.1	-1.1
CCc1nc(CN2CCN(c3cc(C(F)(F)F)ccn3)CC2)c(C)[nH]1	-25.7	.	-0.1	-1.8	1.4	5.2
COC(=O)c1cc(C(=O)OCC(=O)NC(=O)c2ccccc2)cc([N+](=O)[O-])c1	.	.	.	6.5	.	.
CCc1nc2c(c(=O)c3ccccc3n2C)c(=O)n1CCc1ccc(OC)cc1	-1.6	-6.0	0.4	7.4	18.9	88.2*
Cn1c(O)c(C2=c3ccccc3=NC2=O)[nH]c1=S	-38.6	2.0	-3.3	26.3	23.1	4.8
COc1ccc(C(=O)Oc2c(CN3CCOCC3)cc(Cl)c3cccnc23)cc1	54.0*	-1.0	8.5	3.7	26.7	0.1
CCOc1ccc(CN(C(=O)c2cc(=O)c3cc(C)cc(C)c3o2)C2CCS(=O)(=O)C2)cc1 (configuration not stated)	.	.	.	-4.1	.	.
SMILES	Mcl1-Bid inh	Mcl-1 Bim block	eIF4E 4G PPI	MCL1 BIM primary	Mcl1-Noxa inh	14-3-3 Bad PPI
Nn1c(SCC(=O)Nc2ccc(N3CCOCC3)cc2)nnc1-c1cccc(F)c1	.	.	.	1.1	.	.
Cc1ccc(S(=O)(=O)Nc2nc3ccccc3nc2NCc2ccco2)cc1	4.7	0.0	7.5	42.8*	16.9	36.1
O=C(NNC(=O)c1ccccc1O)c1ccc(Cl)cc1	-26.4	-7.0	-9.8	10.4	9.8	-3.2
Cc1ccc(C(=O)OCC(=O)Nc2cc(F)ccc2F)cc1NC(=O)c1ccco1	-5.1	0.0	-7.6	2.3	1.9	15.9
CCC(C)[C@H](NC(=O)[C@@H]1Cc2ccccc2CN1)C(=O)Nc1ccc2c(c1)OCO2 (some centres not stated)	.	.	.	7.7	.	.
O=C1NN(c2cccc(Br)c2)C(=O)/C1=C/c1ccc(-c2cc([N+](=O)[O-])ccc2O)o1	98.1*	.	34.3*	21.2	100.6*	79.5*
Brc1ccc(Nc2nc3ccccc3n3nnnc23)cc1	-17.7	-6.0	-4.8	17.2	16.6	-1.9
O=c1[nH]c(-c2ccccc2Cl)nc2c1sc(=S)n2-c1ccccc1	88.9*	1.0	8.4	.	44.3	70.7*
CCOC(=O)CSc1ncnc2c1cnn2-c1ccc(Cl)cc1	-20.1	1.0	0.0	4.5	-24.3	85.3*
CCOc1cc(/C=C(/C#N)c2nc3ccccc3[nH]2)ccc1OCc1ccc(C(=O)O)o1	-17.6	7.0	-4.2	-7.4	51.5*	20.7
CC1(C)Cc2c(c(-c3ccco3)nc3sc4c(NCCO)ncnc4c23)CO1	6.2	3.0	3.2	0.7	54.5*	-18.8
CCOC(=O)c1c(C)c(C(=O)Nc2ccc(N(C)C)cc2)c(C)n1CC	-11.8	3.0	-0.9	-2.2	56.1*	13.2
CCOC(=O)c1ccc2nc(C(F)(F)F)[nH]c(=O)c2c1	15.8	0.0	-4.3	0.1	7.6	76.8*
C=CCCCCCCCCC(=O)Nc1ncccn1	-13.3	.	-2.3	-9.2	10.5	2.5
CC1CCN(C(C)C(=O)Nc2ccccc2-c2ccccc2)CC1 (configuration not stated)	43.9	-5.0	26.0	-3.2	23.6	84.7*
COc1cc2c(cc1OC)-c1cc(NCc3ccccn3)nc(=O)n1CC2	98.1*	10.0	88.5*	4.7	38.1	90.5*[fluorescence artefact?]
Cc1ccc2c(c1)N(CCC(=O)NC1CCCCC1C)C(=O)CO2 (configuration not stated)	.	.	.	7.2	.	.
CC(=O)Nc1cc(N=Cc2ccc(O)cc2O)c(Cl)cc1Cl	-38.8	0.0	4.2	18.8	36.0	-12.3
CN(C)c1ccc(NC(=O)Cn2ncn3c(cc4ccccc43)c2=O)cc1	-49.2	0.0	-12.8	2.0	75.9*	-1.2
O=[N+]([O-])c1ccc(NCc2ccccc2N2CCC(CO)CC2)nc1	.	.	.	5.3	.	.
COc1ccc(CN2CCN(c3ccccn3)CC2)c(OC)c1	56.4*	0.0	7.3	4.7	24.1	59.1
CC(/C=C/c1ccco1)=N/NC(=O)Cc1cccs1	5.5	-5.0	2.9	20.7	87.1*	9.6
CCOC(=O)c1ccc(NC(=O)COc2ccc(S(=O)(=O)NC(C)C)cc2)cc1	14.5	-5.0	-4.6	3.4	13.2	72.1*
Nc1c2c(nc3ccccc13)CCCC2	8.1	-2.0	2.1	-2.3	51.5*	3.0
CCCCn1c(-c2cccs2)nc2nc3ccccc3nc21	-7.4	-1.0	2.0	-1.8	17.6	-3.8
CC1=C(C(=O)OC2CCC(C)CC2)C(c2ccc(O)c([N+](=O)[O-])c2)NC(=O)N1 (configuration not stated)	.	.	.	10.6	.	.
COC(=O)c1c(C)cc(OC(C)=O)c(C)c1OC(C)=O	1.1	-2.0	33.4*	3.1	12.8	-3.2
